Test results as given in PubChem BioAssay.
Unmarked numbers belong to inactive results. For part of these data: Results with a measured potency or affinity are listed apart. Calls of active or inactive are those of the source. Unless noted, how the calls were made is not given here.

Assays:
[1] = antimalarial activity against Dd2 strain (AID 2302;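 active means growth inhibition above 50% at the single 2 µM test dose, taken to imply half-maximal potency below 2 µM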;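 further: 0% = DMSO untreated growth and 100% = chloroquine plus artemisinin killed control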); details: P. falciparum Dd2 in RBCs, LDH growth readout, 72 h; at 2 µM; stronger effect = higher value
[2] = human hepatoma cell viability loss – ATP luminescence, cytotoxicity control for P. falciparum antimalarial project, primary screen (AID 2303;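 active means inhibition above 50%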;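 further: 0% = DMSO wells and 100% = digitonin-killed cells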); details: HepG2 viability, 24-48 h, at 10 µM, stronger effect = higher value
[3] = biological target: L-lactate dehydrogenase (Plasmodium falciparum (isolate CDC / Honduras)) (UniProt Q27743); assay: PfLDH activity inhibition – cell lysate, 3D7 strain, counter-screen for P. falciparum growth inhibition project (AID 2304);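 further: 0% = vehicle and 100% = reference inhibitor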; details: P. falciparum 3D7 crude extract, LDH APAD/NBT absorbance; at 2 µM; stronger effect = higher value
Sequence of L-lactate dehydrogenase (Plasmodium falciparum (isolate CDC / Honduras)) (Q27743 whole entry, looked up): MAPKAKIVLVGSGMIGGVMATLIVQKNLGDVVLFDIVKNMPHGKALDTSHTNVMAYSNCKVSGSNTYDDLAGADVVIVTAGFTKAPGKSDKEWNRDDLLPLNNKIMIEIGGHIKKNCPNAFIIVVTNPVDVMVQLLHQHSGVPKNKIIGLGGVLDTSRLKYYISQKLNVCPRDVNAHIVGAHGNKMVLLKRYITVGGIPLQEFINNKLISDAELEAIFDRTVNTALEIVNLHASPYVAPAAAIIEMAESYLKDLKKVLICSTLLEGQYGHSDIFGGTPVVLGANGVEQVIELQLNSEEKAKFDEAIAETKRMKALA

[4] = inhibition of 3D7 malaria parasite growth – strain 3D7 (AID 2306);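 further: 0% = DMSO wells and 100% = chloroquine plus artemisinin control wells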; details: P. falciparum 3D7 erythrocytic growth, LDH absorbance, 72 h; at 2 µM; stronger effect = higher value
[5] = biological target: Calcium-dependent protein kinase 1 (Plasmodium falciparum (isolate 3D7)) (UniProt P62344); assay: PfCDPK1 kinase inhibitors, biochemical, TCAMS library (AID 1159585; cut-off not given, nearly all actives have IC50 up to about 0.98 µM;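 further: inhibitors leave more ATP so luminescence rises with inhibition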); details: recombinant PfCDPK1, Kinase-Glo ATP depletion luminescence
Sequence of Calcium-dependent protein kinase 1 (Plasmodium falciparum (isolate 3D7)) (P62344 whole entry, looked up): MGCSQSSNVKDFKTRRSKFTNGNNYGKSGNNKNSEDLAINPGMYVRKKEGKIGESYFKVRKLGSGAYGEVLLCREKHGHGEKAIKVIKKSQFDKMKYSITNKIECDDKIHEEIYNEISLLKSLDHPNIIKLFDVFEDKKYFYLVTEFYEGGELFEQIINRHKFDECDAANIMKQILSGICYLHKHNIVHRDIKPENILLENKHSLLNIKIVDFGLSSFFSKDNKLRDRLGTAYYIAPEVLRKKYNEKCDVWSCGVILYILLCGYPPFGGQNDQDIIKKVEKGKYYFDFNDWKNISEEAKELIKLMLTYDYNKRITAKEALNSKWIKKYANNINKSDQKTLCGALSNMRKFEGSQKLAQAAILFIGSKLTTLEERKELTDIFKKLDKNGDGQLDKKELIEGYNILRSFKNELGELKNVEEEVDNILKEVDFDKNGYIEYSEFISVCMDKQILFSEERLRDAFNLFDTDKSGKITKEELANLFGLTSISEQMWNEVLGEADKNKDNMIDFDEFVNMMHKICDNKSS

[6] = biological target: Plasmodium falciparum protein kinase 6 (PK6, PF3D7_1337100) (UniProt Q8IDW1); assay: PfPK6 kinase inhibitors, biochemical, TCAMS library (AID 1159586); details: recombinant PfPK6, Kinase-Glo ATP depletion luminescence
Sequence of Plasmodium falciparum protein kinase 6 (PK6, PF3D7_1337100) (Q8IDW1 1-305): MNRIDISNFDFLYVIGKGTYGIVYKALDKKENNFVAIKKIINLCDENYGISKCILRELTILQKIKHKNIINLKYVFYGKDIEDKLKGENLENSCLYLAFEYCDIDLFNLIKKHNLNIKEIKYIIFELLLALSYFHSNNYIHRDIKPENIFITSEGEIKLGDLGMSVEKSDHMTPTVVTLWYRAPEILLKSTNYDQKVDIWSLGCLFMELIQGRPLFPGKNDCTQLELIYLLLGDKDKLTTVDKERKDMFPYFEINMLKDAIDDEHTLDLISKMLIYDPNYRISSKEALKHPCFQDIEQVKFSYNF

[7] = biological target: Protein kinase 7 (PK7), Plasmodium falciparum 3D7 (PF3D7_0213400) (UniProt Q7YTF7); assay: inhibition of Plasmodium PK7 catalytic activity – biochemical, TCAMS antimalarial set, Kinase-Glo luminescence (AID 1159587); details: recombinant PfPK7, Kinase-Glo ATP depletion luminescence
Sequence of Protein kinase 7 (PK7), Plasmodium falciparum 3D7 (PF3D7_0213400) (Q7YTF7 1-343): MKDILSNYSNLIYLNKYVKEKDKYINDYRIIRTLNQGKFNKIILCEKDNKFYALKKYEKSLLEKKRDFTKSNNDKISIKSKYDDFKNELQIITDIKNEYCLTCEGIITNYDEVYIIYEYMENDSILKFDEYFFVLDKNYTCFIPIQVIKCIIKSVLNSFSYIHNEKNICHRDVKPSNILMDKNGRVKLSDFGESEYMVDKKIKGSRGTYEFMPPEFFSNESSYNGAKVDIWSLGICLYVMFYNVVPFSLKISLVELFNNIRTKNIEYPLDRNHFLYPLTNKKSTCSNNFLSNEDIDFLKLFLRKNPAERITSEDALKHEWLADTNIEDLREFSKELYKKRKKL

[8] = biological target: Calcium-dependent protein kinase 4 (Plasmodium falciparum (isolate 3D7)) (UniProt Q8IBS5); assay: PfCDPK4 kinase inhibitors, biochemical, TCAMS library (AID 1159588; cut-off not given, nearly all actives have IC50 up to about 0.91 µM); details: recombinant PfCDPK4, Kinase-Glo ATP depletion luminescence
Sequence of Calcium-dependent protein kinase 4 (Plasmodium falciparum (isolate 3D7)) (Q8IBS5 whole entry, looked up): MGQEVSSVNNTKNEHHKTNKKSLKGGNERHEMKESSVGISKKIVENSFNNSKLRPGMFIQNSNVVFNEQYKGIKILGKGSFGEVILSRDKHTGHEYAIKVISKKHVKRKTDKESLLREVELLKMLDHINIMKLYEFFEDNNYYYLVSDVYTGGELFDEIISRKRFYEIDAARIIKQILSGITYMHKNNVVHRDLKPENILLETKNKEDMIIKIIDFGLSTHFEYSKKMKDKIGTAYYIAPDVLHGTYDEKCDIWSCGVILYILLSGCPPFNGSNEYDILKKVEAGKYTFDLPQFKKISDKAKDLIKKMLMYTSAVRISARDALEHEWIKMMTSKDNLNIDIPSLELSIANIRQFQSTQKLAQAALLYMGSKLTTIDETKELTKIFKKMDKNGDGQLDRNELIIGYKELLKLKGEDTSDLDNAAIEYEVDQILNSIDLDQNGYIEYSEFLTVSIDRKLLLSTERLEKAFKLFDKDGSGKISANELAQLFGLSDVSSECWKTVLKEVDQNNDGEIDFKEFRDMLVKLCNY

Structure (SMILES)	growth inhibition [1]	inhibition [2]	inhibition [3]	growth inhibition [4]	outcome [5]	outcome [6]	outcome [7]	outcome [8]
CCc1cc([C@H]2O[C@@H](n3cnc4c(NCC(c5ccccc5)c5ccccc5)nc(NCCNc5ccccn5)nc43)[C@H](O)[C@@H]2O)on1	32%	14%	-9%	94% (active)	inactive	inactive	inactive	inactive
COc1ccccc1N1CCN(c2cccc3c2nc(-c2cncc(C#N)c2)n3CCNCc2ccccc2)CC1	81% (active)	-8%	3%	101% (active)	inactive	inactive	inactive	inactive
CCCCCCNCCOc1ccc(-c2nc(-c3ccccc3)c(-c3ccccc3)[nH]2)cc1	39%	14%	-4%	98% (active)	inactive	inactive	inactive	inactive
O=C(C=Cc1cccs1)N(CCCn1ccnc1)c1nc2ccc(F)cc2s1	28%	-1%	-1%	98% (active)	inactive	inactive	inactive	inactive
CCOc1cc(Cl)c(C(C)NC(=O)c2ccccc2)cc1OCC (configuration not stated)	49%	-3%	-1%	91% (active)	inactive	inactive	inactive	inactive
CCCCOc1ccccc1C(=O)NCc1csc(-c2ccccc2)n1	91% (active)	17%	0%	93% (active)	inactive	inactive	inactive	inactive
Cc1ccccc1Nc1cc(Nc2ccccc2C)c2ccccc2n1	93% (active)	28%	-1%	96% (active)	inactive	inactive	inactive	inactive
Nc1cccc(CNCc2ccc(-c3cccc(-c4nc5ccc(C(F)(F)F)cc5[nH]4)c3)cc2)c1	100% (active)	60% (active)	-2%	100% (active)	inactive	inactive	inactive	inactive
C=CCOc1ccc(CNC2CCN(Cc3ccccc3)CC2)cc1Br	8%	9%	-2%	92% (active)	inactive	inactive	inactive	inactive
COC1(C)Oc2ccc3cccc([N+](=O)[O-])c3c2C1=O (configuration not stated)	-4%	3%	-2%	98% (active)	inactive	inactive	inactive	inactive
O=C(/C=C/c1ccc(Cl)c(Cl)c1)NCCCCCN1CCCN(C(=O)Nc2ccc([N+](=O)[O-])cc2)CC1	28%	32%	-1%	97% (active)	inactive	inactive	inactive	inactive
Cc1cc(Cl)c(S(=O)(=O)N(C)c2ccccc2)cc1OCC(=O)NC1CCCCC1	94% (active)	3%	-3%	99% (active)	inactive	inactive	inactive	inactive
CCOc1cccc(C2c3c(oc4ccccc4c3=O)C(=O)N2CCN(CC)CC)c1 (configuration not stated)	66% (active)	5%	-2%	100% (active)	inactive	inactive	inactive	inactive
Cc1cccc(Nc2c(-c3cc(Br)ccc3O)nc3ncccn23)c1	98% (active)	-2%	1%	100% (active)	inactive	inactive	inactive	inactive
Cc1ccccc1C1CCN(C2CCC(NC(=O)c3cc(-c4ccccc4)oc3C)CC2)CC1 (configuration not stated)	32%	46%	0%	100% (active)	inactive	inactive	inactive	inactive
COc1ccc(NC(=O)CCNc2cc(C)nc(NCc3cccc(C)c3)n2)cc1	25%	14%	1%	100% (active)	inactive	inactive	inactive	inactive
CC(C)N1CCN(C(CN2CCN(CCCOc3cccc4ccccc34)CC2)c2ccc(F)cc2)CC1 (configuration not stated)	75% (active)	54% (active)	4%	101% (active)	inactive	inactive	inactive	inactive
CO/C(=C\C=C\c1cc2cc(Cl)c(Cl)cc2[nH]1)C(=O)NCCCNC12CC3CC(CC(C3)C1)C2	76% (active)	29%	-2%	99% (active)	inactive	inactive	inactive	inactive
O=C(Nc1cccc(-c2ccc(CN3CCCC3)cc2)c1)c1ccc(Cl)cc1	47%	29%	-1%	100% (active)	inactive	inactive	inactive	inactive
O=C(/C=C/c1ccc(Cl)c(Cl)c1)N1CCC(CCCN2CCC(c3c[nH]c4ccc(O)cc34)CC2)CC1	99% (active)	60% (active)	1%	102% (active)	inactive	inactive	inactive	inactive

Structure (SMILES)	growth inhibition [1]	inhibition [2]	inhibition [3]	growth inhibition [4]	outcome [5]	outcome [6]	outcome [7]	outcome [8]
O=S(=O)(NCCN1CCCC1)c1ccc(-c2cccc(CNCc3ccc(F)cc3)c2)cc1	41%	76% (active)	-2%	100% (active)	inactive	inactive	inactive	inactive
CCOC(=O)C1=C(C)NC2=C(C(=O)CC(C)(C)C2)C1c1ccc(Br)cc1 (configuration not stated)	66% (active)	0%	2%	90% (active)	inactive	inactive	inactive	inactive
C=CCO[C@@H]1O[C@H](COC(c2ccccc2)(c2ccccc2)c2ccccc2)[C@@H](OC(C)=O)[C@H](OC(C)=O)[C@H]1NC(C)=O	66% (active)	-1%	-1%	93% (active)	inactive	inactive	inactive	inactive
CCOC(=O)[C@H](Cc1cc([N+](=O)[O-])c(Oc2ccc(OC)c(Cc3ccc(OC)c(C(C)C)c3)c2)c([N+](=O)[O-])c1)NC(=O)C(F)(F)F	-3%	5%	-3%	94% (active)	inactive	inactive	inactive	inactive
CCN(CC)S(=O)(=O)c1ccc(C(=O)Oc2ccccc2N(Cc2ccc(OC)cc2)C2=NS(=O)(=O)c3ccccc32)cc1	63% (active)	0%	-3%	98% (active)	inactive	inactive	inactive	inactive
CCC(C)(C)C1CCc2nc(N)nc(N)c2C1 (configuration not stated)	97% (active)	71% (active)	4%	95% (active)	inactive	inactive	inactive	inactive
NC1=NC2(CCCC2)C(c2ccc(Cl)c(Cl)c2)C(N)=N1 (configuration not stated)	3%	7%	-1%	92% (active)	inactive	inactive	inactive	inactive
N[C@@H](Cc1cc(I)c(Oc2ccc(O)c(C(=O)O)c2)c(I)c1)C(=O)O	21%	57% (active)	-1%	97% (active)	inactive	inactive	inactive	inactive
O=C(/C=C/c1ccc(Cl)c(Cl)c1)NCCCCCN1CCC(NC(=O)c2ccc(F)c(F)c2)CC1	20%	36%	-3%	99% (active)	inactive	inactive	inactive	inactive
COC(=O)Nc1cc(C(F)(F)F)ccc1N1CCCC(NS(=O)(=O)c2ccc(C(C)(C)C)cc2)C1 (configuration not stated)	90% (active)	-8%	-5%	97% (active)	inactive	inactive	inactive	inactive
O=C(Nc1cccc(CCNCc2ccccc2)c1)Nc1cccc2ccccc12	8%	13%	1%	102% (active)	inactive	inactive	inactive	inactive
CC(C)CCN(Cc1cncn1Cc1cccc(C(F)(F)F)c1)C(=O)c1cncc(-c2ccccc2)c1	4%	15%	-3%	100% (active)	inactive	inactive	inactive	inactive
CC(C)COc1ccc(Cl)cc1Cc1nc(-c2nc3nc(N4CCN(C)CC4)ccc3[nH]2)cs1	27%	29%	-6%	99% (active)	inactive	inactive	inactive	inactive
CNS(=O)(=O)CCNCc1ccc(-c2ccc3ncnc(Nc4ccc(OCc5ccccc5)cc4)c3c2)o1	26%	19%	-3%	101% (active)	inactive	inactive	inactive	inactive
CC(=O)NCCCCC1NC2(C(=O)N(Cc3ccc(C(C)(C)C)cc3)c3ccccc32)C2C(=O)N(C3CCCCC3)C(=O)C12 (configuration not stated)	71% (active)	-2%	-3%	91% (active)	inactive	inactive	inactive	inactive
CN1CCc2cc(NC(=O)c3cc4ccccc4s3)cc(-c3ccccc3)c2CC1	11%	20%	-2%	91% (active)	inactive	inactive	inactive	inactive
CC1(C)N=C(N)N=C(N)N1OCc1cccc(Cl)c1Cl	75% (active)	68% (active)	-1%	92% (active)	inactive	inactive	inactive	inactive
COc1ccc(NC(=O)Nc2ccc(-c3cccc(-c4nc5ccccc5[nH]4)c3)cc2)cc1	41%	44%	3%	99% (active)	inactive	inactive	inactive	inactive
NC(N)=Nc1nc(-c2ccc(N=C(N)N3CCC[C@H]3CN3CCCC3)cc2)cs1	66% (active)	6%	1%	82% (active)	inactive	inactive	inactive	inactive
